Source: PubChem BioAssay
Sampled rows, rich in hits. Any-hit rate of the full collection: about 2.7%.
MPTP block – permeability transition pore inhibition; AID 602449; isolated mouse mitochondria, Ca2+ swelling absorbance, 30 min; inhibition, % at 10 µM; actives 1.4% (n = 360,000);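 active = inhibition of 50% or more, scaled per plate between neutral and stimulator controls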;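 also: 0% = DMSO wells given calcium and 100% = 1 mM EGTA wells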
SKN-1 inh – blocks SKN-1 activity in C. elegans | C. elegans VP596 Pgst-4::GFP/RFP ratio, acrylamide-induced, 24 h | inhibition, % at 21.8 µM | actives 0.49% (n = 360,000) | AID 624304;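 active = interference check ratio from 0.5 to 1.5 plus GFP to RFP signal ratio inhibition reaching or exceeding a fixed threshold, cut at about 30% in these data, passing the limit was not always enough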
CFTR F508del cor – CFTR F508del correction in bronchial cells; CFBE cells, YFP halide quenching; stimulated with forskolin plus potentiator P3; % fluorescence drop versus neutral controls; activity (quench increase), % at 7.58 µM; actives 0.36% (n = 350,000);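 active = mean added fluorescence quench of at least 8% versus neutral control, with both replicates also reaching 8%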;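 also: cells transiently co-express mutant CFTR-F508del with the halide-sensitive YFP; corrector assay measuring rescue of mutant channel to the surface after 24 h compound exposure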
ATG4B inhibitor – blocks human ATG4B protease cleavage of LC3 substrate | Q9Y4P1 | ATG4B cleavage of LC3-PLA2, NBD-HPC fluorescence, 1 h | inhibition, % at 8.33 µM | actives 0.51% (n = 340,000) | AID 504462; in the data active = inhibition above about 40%
NRP1-CendR mod – alters CendR peptide binding to human NRP-1. AID 602438. inhibition, % at 25 µM. actives 0.85% (n = 360,000). FAM-RPARPAR peptide binding to NRP-1, fluorescence polarization. O14786;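 active = inhibition or corrected inhibition above about 18%, plus a signal ratio from 0.5 to 1.5, limit read from the data, passing the limit was not always enough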
Target sequence (O14786 whole entry, looked up): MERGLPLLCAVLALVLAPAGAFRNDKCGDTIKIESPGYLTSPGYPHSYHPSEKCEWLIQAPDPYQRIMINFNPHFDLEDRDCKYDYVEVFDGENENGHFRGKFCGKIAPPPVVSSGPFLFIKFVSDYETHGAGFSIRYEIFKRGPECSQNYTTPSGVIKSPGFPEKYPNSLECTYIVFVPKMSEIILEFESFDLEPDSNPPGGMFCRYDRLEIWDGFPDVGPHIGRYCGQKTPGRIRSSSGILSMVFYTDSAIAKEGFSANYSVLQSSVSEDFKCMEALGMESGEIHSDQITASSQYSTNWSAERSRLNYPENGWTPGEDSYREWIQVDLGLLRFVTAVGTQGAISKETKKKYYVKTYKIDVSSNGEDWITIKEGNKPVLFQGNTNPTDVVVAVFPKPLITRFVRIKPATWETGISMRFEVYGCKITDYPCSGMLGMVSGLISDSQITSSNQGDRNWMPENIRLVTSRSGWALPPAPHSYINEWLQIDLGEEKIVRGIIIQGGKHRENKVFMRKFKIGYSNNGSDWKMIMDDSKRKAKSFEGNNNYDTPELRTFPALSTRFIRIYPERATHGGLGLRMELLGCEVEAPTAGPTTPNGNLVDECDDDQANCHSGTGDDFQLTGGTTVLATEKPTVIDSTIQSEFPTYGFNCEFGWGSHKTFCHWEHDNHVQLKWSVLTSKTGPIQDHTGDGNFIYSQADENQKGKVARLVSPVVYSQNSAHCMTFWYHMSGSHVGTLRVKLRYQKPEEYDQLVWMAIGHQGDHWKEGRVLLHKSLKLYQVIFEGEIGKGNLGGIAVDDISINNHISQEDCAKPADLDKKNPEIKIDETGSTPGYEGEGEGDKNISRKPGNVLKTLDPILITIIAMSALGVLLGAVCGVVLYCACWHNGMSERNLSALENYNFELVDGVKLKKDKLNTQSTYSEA
Rh123 counter – membrane potential counter-screen of mitochondrial pore inhibitors | shares compounds with MPTP block | isolated mitochondria, Rhodamine 123 fluorescence | inhibition, % at 10 µM | actives 78% (n = 5,000) | AID 624504; in the data active = inhibition above about 22%;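 also: 0% = DMSO vehicle and 100% = positive control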
MPTP swell DR – MPTP inhibition, dose response swelling confirmation; shares compounds with MPTP block; isolated mitochondria swelling, absorbance; IC50, µM; actives 58% (n = 780); AID 651561; in the data active = IC50 below about 20 µM
MPTP counter DR – active in counter-screen for permeability transition pore inhibitors. isolated mitochondria counterscreen, fluorescence read-out. actives 49% (n = 780). shares compounds with MPTP block. IC50, µM; in the data active = IC50 below about 80 µM
* = called active by the depositor; i = inactive; x = no result given.

SMILES | MPTP block | SKN-1 inh | CFTR F508del cor | ATG4B inhibitor | NRP1-CendR mod | Rh123 counter | others
CCc1ccc(OCC(O)CN2CCC(CN3C(=O)c4cccc5cccc(c45)C3=O)CC2)cc1 (stereo not given) | 84* | -10 | x | 3 | -6 | 0 | MPTP swell DR=4.9*;MPTP counter DR=20*
Cc1ccc(C2=C(O)C(=O)C(c3ccc(C)cc3)=C(O)C2=O)cc1 | 56* | -19 | -1 | -7 | -7 | -44 | MPTP swell DR=14*;MPTP counter DR=<2.5*
CC1=CC(C)(C)N=C(Nc2nc(C)c3cc(C)cc(C)c3n2)N1 | 95* | 25 | 2 | 6 | 6 | 101*
COc1cc(CNCCNC(=O)c2nonc2N)ccc1OCc1ccc(Cl)cc1 | 83* | 16 | -5 | -18 | 10 | 28*
Cc1cccc(CSC(Nc2ccc(F)cc2)=C(C#N)C#N)c1 | 97* | -6 | x | 11 | -9 | 93*
Oc1cc(Cl)cc(Cl)c1Cl | 52* | -4 | 3 | -6 | -13 | 80*
COc1ccc(CSCCNC(=S)Nc2ccccc2)cc1Cl | 78* | -1 | -2 | 13 | -5 | 90*
CC(C)n1ncc2c(C(=O)Nc3cccc(C#N)c3)cc(C3CC3)nc21 | 73* | -3 | 0 | 0 | 7 | 85*
CCOC(=O)c1sc(NC(=O)CSc2n[nH]c(-c3ccccc3)n2)c(C#N)c1C | 100* | -6 | x | -6 | -14 | 71*
CNC(=O)C[C@@H]1CC[C@@H]2[C@@H](COc3ccc(NC(=O)Nc4ccc(F)cc4)cc3C(=O)N2C)O1 | x | x | -1 | x | x | x
CCOC(=O)[C@@H]1[C@H]2COc3ccccc3[C@H]2N2C(=O)N(c3ccc(C(F)(F)F)cc3)C(=O)[C@]12C | 95* | -20 | 1 | -6 | 18 | 118*
Cc1cc(N=NC(=O)c2ccccc2O)c2ccccc2c1O | 74* | -1 | -3 | -11 | 2 | 91*
CCC(O)C1CCN(C(=O)c2cc(COc3ccc4ncccc4c3)on2)CC1 (stereo not given) | 92* | 9 | 3 | 6 | -1 | 102*
Cc1ccc(S(=O)(=O)C(C#N)c2nc3ccccc3nc2N2CCN(C)CC2)cc1 (stereo not given) | -15 | 3 | x | -5 | 0 | x
CCC(=O)Nc1sc2c(c1C#N)CCC2 | 1 | 13 | 0 | -13 | 0 | x
Cc1ccc(NC(=O)CC(O)(C(F)(F)F)C(F)(F)F)c(Br)c1 | 53* | 7 | x | 3 | 8 | 79*
CCCCCCc1cc2cc(S(=O)(=O)c3ccc(Cl)cc3)c(=O)oc2cc1O | 101* | 14 | 1 | -4 | -5 | 94*
Cc1nn(C)c(C)c1CN(C)S(=O)(=O)c1ccc2ccccc2c1 | 110* | 1 | x | -6 | -3 | 102*
Nc1cc(S(=O)(=O)Nc2cc(Cl)ccc2Cl)ccc1N1CCOCC1 | 61* | -5 | -2 | -8 | 6 | 18 | MPTP swell DR=i;MPTP counter DR=55*
N#Cc1cccc(NC(=O)COc2ccc(-n3ccnc3)cc2)c1 | 62* | -5 | x | 0 | -3 | 20 | MPTP swell DR=i;MPTP counter DR=19*
Clc1ccc(-c2nc3ncccn3c2Nc2ccc3c(c2)OCO3)cc1 | 1 | -1 | x | 10 | -3 | x
C[C@@H]1CN([C@H](C)CO)C(=O)c2cc(NC(=O)Cn3cnnn3)ccc2O[C@H]1CN(C)Cc1ccc2c(c1)OCO2 | x | x | 1 | x | x | x
O=C(NC1C/C(=N/O)c2cc3c(cc21)OCO3)C(F)(F)F (stereo not given) | 145* | -4 | -1 | -14 | 0 | -8 | MPTP swell DR=>100;MPTP counter DR=>80
COc1ccc(CCNCC(O)COc2ccc(OC)cc2C(C)(C)C)cc1 (stereo not given) | 80* | 10 | 0 | -3 | 8 | -18 | MPTP swell DR=6.2*;MPTP counter DR=41*
C[C@@H]1CN([C@H](C)CO)C(=O)c2cc(N(C)C)ccc2O[C@H]1CN(C)Cc1ccc(C(=O)Nc2ccccc2N)cc1 | x | x | 2 | x | x | x
SMILES | MPTP block | SKN-1 inh | CFTR F508del cor | ATG4B inhibitor | NRP1-CendR mod | Rh123 counter | others
CC(C)c1cn(CC[C@H]2CC[C@@H](NC(=O)c3cccc(F)c3)[C@@H](CO)O2)nn1 | x | x | 0 | x | x | x
N#CC1=C(N)NC(SCC(=O)Nc2ccc(Br)cc2)=C(C#N)C12CCCCC2 | 89* | 0 | x | -8 | 1 | 89*
CC(CNC(=O)COc1ccccc1)OC(=O)Nc1ccc(Cl)c(Cl)c1 (stereo not given) | 89* | 11 | x | -12 | -6 | 88*
N#CC(C#N)=C(Nc1ccc(F)cc1)SCc1cccc(Br)c1 | 91* | -2 | x | 24 | -7 | 89*
Cc1ccc(S(=O)(=O)Nc2ccc3c(c2)CC(=O)N([C@@H](C)CO)C[C@@H](C)[C@H](CN(C)S(C)(=O)=O)O3)cc1 | x | x | -3 | x | x | x
Cc1c(C(=O)N/N=C/c2ccc(N(C)C)cc2)[nH]c2ccc(Cl)cc12 | 80* | 3 | 2 | -2 | 4 | 74*
O=S(=O)(c1ccc(Cl)cc1)N1CCN(c2ncnc3sccc23)CC1 | 70* | -3 | 0 | -7 | 1 | 94*
CCOP(=O)(OCC)C(NC(=O)Nc1ccc(Cl)c(Cl)c1)C(N)=O (stereo not given) | 40 | 6 | x | -13 | -3 | x
O=C(Nc1cccc(F)c1)Nc1ccc2c(c1)OCO2 | 18 | -1 | -2 | 2 | -8 | x
C=CCn1cc(/C=N/Nc2nc3ccccc3[nH]2)c2ccccc21 | 63* | 4 | 3 | -16 | 12 | -22
COC(=O)c1c(NC(=O)c2nc3ccccc3s2)sc2c1CC(C)(C)NC2(C)C | 60* | 14 | -3 | -11 | -4 | -9 | MPTP swell DR=i;MPTP counter DR=>80
O=C(O)c1cc(S(=O)(=O)Nc2cc(Cl)ccc2Oc2ccccc2)ccc1O | 72* | 5 | 0 | 15 | -25 | 86*
CCOC(=O)C1(CCOc2ccccc2)CCN(Cc2ccc(COC)o2)CC1 | 61* | 8 | x | -13 | 4 | 3 | MPTP swell DR=19*;MPTP counter DR=37*
O=S(=O)(c1ccccc1)c1nc(NCc2ccccc2)sc1Cl | 9 | 1 | -1 | 32 | -15 | x
COc1ccc(NC(=O)Nc2ccc3c(c2)C(=O)N([C@H](C)CO)C[C@H](C)[C@H](CN(C)S(=O)(=O)c2c(C)noc2C)OCCCC[C@@H](C)O3)cc1 | x | x | -1 | x | x | x
CSCCC(NC(=O)c1ccc(Cl)cc1Cl)C(=O)NCc1ccccn1 (stereo not given) | -2 | -2 | -1 | 2 | -2 | x
COCCCNC(=O)c1c(N)n(/N=C/c2cccs2)c2nc3ccccc3nc12 | -4 | -7 | x | -6 | -8 | x
C[C@@H]1CN([C@@H](C)CO)S(=O)(=O)c2ccc(C#CCN(C)C)cc2O[C@@H]1CN(C)Cc1ccccn1 | x | x | 0 | x | x | x
O=C(C[C@H]1C=C[C@@H](NC(=O)c2ccncc2)[C@H](CO)O1)NCC1CCCCC1 | x | x | -2 | x | x | x
C[C@@H]1CN([C@H](C)CO)C(=O)Cc2cc(NC(=O)NC3CCCCC3)ccc2O[C@@H]1CN(C)Cc1ccc2c(c1)OCO2 | x | x | -1 | x | x | x
Cc1c(C)n(CC(O)CN2CCCCC2)c2ccccc12 (stereo not given) | -1 | -11 | x | -7 | 0 | x
